Where “and” joins values, the source holds several entries; their conditions need not be identical. Identical values can stand only once. Results filed as inconclusive are left out. Calls of active or inactive are those of the source. The call rests on the fitted dose curve.
Legend:
[1] = biological target: Acetylcholinesterase (Homo sapiens) (UniProt P22303); assay: Acetylcholinesterase (AChE) small molecule antagonists: colormetric cell-based qHTS assay (AID 1347395); further: nearly all actives have a fitted effect of over 30% in size; further: potency means the concentration at half of the fitted maximal effect
Method in brief: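 Neuroblastoma line SH-SY5Y supplied the enzyme; cells were preincubated with compound for 30 min at 37 C and 5% CO2. Acetylthiocholine with DTNB was then added for 90 min at 37 C, and thiocholine was measured by colour.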

[2] = biological target: Acetylcholinesterase (Homo sapiens) (UniProt P22303); assay: Acetylcholinesterase (AChE) small molecule antagonists: enzyme-based qHTS assay (AID 1347397); conditions: Potency: AChE enzyme activity inhibition; outcome: AChE enzyme activity inhibition; further: nearly all actives have a fitted effect of over 55% in size; further: potency means the concentration at half of the fitted maximal effect
Method in brief: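 Enzyme inhibition was scored from DTNB-detected thiocholine formed by recombinant human AChE acting on acetylthiocholine. The 30 min compound preincubation and 10 min substrate reaction were both run at room temperature, with DMSO as vehicle control.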

[3] = biological target: Acetylcholinesterase (Homo sapiens) (UniProt P22303); assay: Acetylcholinesterase (AChE) small molecule antagonists: fluorescence cell-based qHTS assay (AID 1347398); conditions: Potency: AChE activity; outcome: AChE activity; further: nearly all actives have a fitted effect of over 50% in size; further: potency means the concentration at half of the fitted maximal effect
Method in brief: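 Endogenous acetylcholinesterase of SH-SY5Y neuroblastoma cells is measured in situ. After overnight attachment and 30 min compound exposure, cells receive acetylthiocholine and Thiolite Green; fluorescence is read after 40 min at room temperature.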

[4] = biological target: Acetylcholinesterase (Homo sapiens) (UniProt P22303); assay: Acetylcholinesterase (AChE) small molecule antagonists: enzyme-based qHTS assay with human liver microsomes (AID 1347399); conditions: Potency: qHTS inhibition; outcome: qHTS inhibition; further: nearly all actives have a fitted effect of over 60% in size
Method in brief: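 Recombinant human AChE (50 mU/mL in the enzyme mix) and human liver microsomes (0.25 mg/mL final) were preincubated with compound and NADPH (0.25 mg/mL final) for 30 min at 37 C. Acetylthiocholine/DTNB was then added; thiocholine was read colorimetrically after 10 min at room temperature.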

Measured: Potency

Acetylcholinesterase (Homo sapiens), sequence (P22303 whole entry, looked up): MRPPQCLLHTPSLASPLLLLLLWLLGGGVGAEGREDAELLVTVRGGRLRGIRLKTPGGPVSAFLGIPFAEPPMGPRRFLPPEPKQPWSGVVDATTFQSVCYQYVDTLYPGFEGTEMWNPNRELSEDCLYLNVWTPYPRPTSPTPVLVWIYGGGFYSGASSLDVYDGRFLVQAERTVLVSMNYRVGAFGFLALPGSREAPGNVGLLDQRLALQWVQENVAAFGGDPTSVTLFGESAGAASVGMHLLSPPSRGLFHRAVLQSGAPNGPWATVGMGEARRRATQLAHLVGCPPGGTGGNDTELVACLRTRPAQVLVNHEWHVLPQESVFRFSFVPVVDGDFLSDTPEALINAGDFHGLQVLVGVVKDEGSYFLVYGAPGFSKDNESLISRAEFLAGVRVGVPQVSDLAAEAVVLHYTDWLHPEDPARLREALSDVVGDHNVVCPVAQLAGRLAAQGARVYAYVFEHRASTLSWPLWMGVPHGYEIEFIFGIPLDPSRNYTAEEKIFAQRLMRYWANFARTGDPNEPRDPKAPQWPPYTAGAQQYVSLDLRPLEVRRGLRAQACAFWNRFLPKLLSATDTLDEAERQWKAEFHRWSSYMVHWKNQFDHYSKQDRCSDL

Cc1ccc(C=O)cc1
inactive: all assays above

O=C1CCCc2c(O)cccc21
inactive: all assays above

Nc1ccc(O)cc1
inactive: all assays above

CCOC(=O)c1ccc(OCCN2C[C@H](O)[C@@H](O)[C@H](O)[C@H]2CO)cc1
inactive: all assays above

c1ccc(Nc2cccc3ccccc23)cc1
inactive: all assays above

NC=O
inactive: all assays above

CC(C)(O)CCC(C)(C)O
inactive: all assays above

CC1=CC2C3CC(C=C3C)C2C1 (stereo not given)
inactive: all assays above

CCCCCCCCCCC
inactive: all assays above

Nc1ccc(O)c([N+](=O)[O-])c1
inactive: all assays above

Cc1ccccc1C(=O)N1CC/C(=N\OS(=O)(=O)O)c2ccc(Cl)cc21
inactive: all assays above

CCC(=O)c1cccc(Cl)c1
inactive: all assays above

O=C(O)c1ccc(C(=O)O)cc1
inactive: all assays above

Nc1nc(Cl)nc2c1ncn2[C@H]1C[C@H](O)[C@@H](CO)O1
inactive: all assays above

CC1(C)SC(C)(C)SC(C)(C)S1
inactive: all assays above

O=[N+]([O-])c1ccc(CCO)cc1
inactive: all assays above

C=C(C)[C@@H]1CC=C(C)CC1
inactive: all assays above

CCn1cc(C(=O)O)c(=O)c2cc(F)c(N3CCNCC3)cc21
inactive: all assays above

CCCCCCCOC(C)=O
inactive: all assays above

CCn1c2ccccc2c2cc(N)ccc21
inactive: all assays above

OC(CCCN1CCCCC1)(c1ccccc1)c1ccccc1
inactive: all assays above

Cc1ncc(CO)c(CN)c1O
inactive: all assays above

Cc1cccc2cccnc12
inactive: all assays above

CCCCCCCC/C=C\CCCCCCCC(=O)OC(CO)CO
inactive: all assays above

O=C(O)c1cccc(C[C@@H]2COc3ccc(OCc4nc5cc(F)ccc5s4)cc3[C@@H]2O)c1
inactive: all assays above

N[C@H]1CN(c2c(F)cc3c(=O)c(C(=O)O)cn(C4C[C@H]4F)c3c2Cl)CC12CC2 (stereo not given in full)
inactive: all assays above

CCCCN(CCCC)C(=O)N(CCCC)CCCC
inactive: all assays above

C=C1c2cccc(O)c2C(O)=C2C(=O)[C@]3(O)C(O)=C(C(N)=O)C(=O)[C@@H](N(C)C)[C@@H]3[C@@H](O)[C@H]12
inactive: all assays above

CCN(CC)CC(=O)Oc1ccc(NC(C)=O)cc1
inactive: all assays above

CCCCCCCCCCOC(=O)c1ccccc1C(=O)OCCCCCCCC
inactive: all assays above

Oc1ccc(Cl)c2cccnc12
inactive: all assays above

C[Si](C)(C)O[Si](C)(C)O[Si](C)(C)C
inactive: all assays above

CC(=O)N(O)CCCCCNC(=O)CCC(=O)N(O)CCCCCNC(=O)CCC(=O)N(O)CCCCCN
inactive: all assays above

C[C@]12C=CC(=O)C=C1CC[C@H]1[C@@H]3C[C@@H](O)[C@](O)(C(=O)CO)[C@@]3(C)C[C@H](O)[C@@]12F
inactive: all assays above

CCCCCCCCCCCCC(=O)O
inactive: all assays above

CCOC(=O)C1=C(C)NC(C)=C(C(=O)OCC)C1c1ccccc1/C=C/C(=O)OC(C)(C)C
inactive: all assays above

CCCC(CC)c1ccccc1 (stereo not given)
inactive: all assays above

O=C(O)CN(CC(=O)O)CC(=O)O
inactive: all assays above

Nc1ccc([N+](=O)[O-])c(C(F)(F)F)c1
inactive: all assays above

CCOC(=O)Cn1c(=O)sc2cccc(Cl)c21
inactive: all assays above

CCCCCC(=O)O
inactive: all assays above

CC1(C)O[C@@H]2C[C@H]3[C@@H]4C[C@H](F)C5=CC(=O)C=C[C@]5(C)[C@@]4(F)[C@@H](O)C[C@]3(C)[C@]2(C(=O)CO)O1
inactive: all assays above

CCN(CC)CCOC(=O)C1(C2CCCCC2)CCCCC1
inactive: all assays above

Cc1noc(NS(=O)(=O)c2ccc(N)cc2)c1C
inactive: all assays above

CC1=CCC(C(C)(C)O)CC1 (stereo not given)
inactive: all assays above

CCCC(C)=O
inactive: all assays above

O=C(O)CCCC[C@@H]1SC[C@@H]2NC(=O)N[C@@H]21
inactive: all assays above

CCCCC(C=O)CC (stereo not given)
inactive: all assays above

CCO[Si](CCC#N)(OCC)OCC
inactive: all assays above

CC1CCc2cc(F)cc3c(=O)c(C(=O)O)cn1c23 (stereo not given)
inactive: all assays above

Nc1nccs1
inactive: all assays above

c1ccc(SCCSc2ccccc2)cc1
inactive: all assays above

[Cl][In]([Cl])[Cl]
inactive: all assays above

O=C(c1ccccc1)c1cc(Cl)ccc1O
inactive: all assays above

Cc1cc(O)c2c(c1)C(=O)c1cccc(O)c1C2=O
inactive: all assays above

NC(=O)NC(=O)Cc1ccccc1
inactive: all assays above

Oc1cc(O)c(Cl)cc1Cl
inactive: all assays above

O=C(O)c1ccccc1NCCc1ccccc1
inactive: all assays above

Cc1ccc2c(n1)Oc1ccc(C(C)C(=O)OCC(=O)N(C)C)cc1C2 (stereo not given)
active: [1] 15.5 µM and 12.3 µM | [2] 15.5 µM | [3] 4.9 µM
inactive: [4]

Nc1ccc(Cl)c(N)c1
inactive: all assays above

Reference: PubChem BioAssay (Tox21)
